# Active and inactive are the calls of the source.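 The calls were made as follows, unless noted: active = visually confirmed hit in the image check and inhibition above 20%; inconclusive = visually confirmed hit but inhibition not above 20%; inactive = no visual hit in the image check.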
# Columns and labels:
# [1] = inhibitors of TNFa-induced NFkB p65 translocation, primary screen, imaging, HUVEC, MLSMR starter and 10KST1 sets (AID 438;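 active = inhibition above 20% together with a positive visual image hit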;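 also: compound added about 3h40 before a 20 min TNFalpha stimulation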;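 as to inhibition: signal is the nuclear over cytoplasmic p65 intensity ratio per well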); conditions: HUVEC TNFa-induced p65 nuclear translocation; cell count: measured here: nuclei count (cytotoxicity indicator), at 2.08 µM; inhibition: at 2 µM, stronger effect = higher value, 0% TNFa-plus-vehicle, 100% no-TNFa wells
# [2] = inhibitors of mutant huntingtin aggregation, primary screen, imaging, exon1htt(103Q)mCFP cells, high-content imaging (AID 483;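 active = visual image review flags a hit and inhibition of aggregation exceeds 20%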;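 also: compound exposure lasted 3 days before fixation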;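 as to nuclei count: percent of the per-plate median nuclei count of sample wells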); conditions: exon1htt(103Q)mCFP cell line, aggregate imaging, at 2 µM; inhibition of aggregation: stronger effect = higher value; nuclei count: measured here: cell count, toxicity
# [3] = inhibitors of E-selectin induction by TNFa, primary screen, imaging, HUVEC, immunofluorescence, MLSMR starter and 10KST1 sets (AID 487); conditions: HUVEC TNFalpha-induced E-selectin immunofluorescence imaging, at 2 µM; inhibition: stronger effect = higher value; nuclei count: measured here: cell number, toxicity;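 as to inhibition: signal is fraction of cell area covered by stained E-selectin grains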;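 as to nuclei count: 100% = median nuclei count of all wells on the same plate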
# [4] = biological target: Voltage-gated potassium channel subunit beta-2 (Rattus norvegicus) (UniProt P62483); assay: KvBeta enzyme negative modulators, primary screen, biochemical, NADPH fluorescence (AID 622;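 active = fluorescence slope higher than the sample average by over 3 SD, cut at about -0.22 in these data, passing the limit was not always enough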;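 also: slope of raw intensity against log time taken from 70 to 1610 s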); conditions: recombinant KvBeta, 4-cyanobenzaldehyde reduction, at 10 µM, stronger effect = higher value
# [5] = biological target: Voltage-gated potassium channel subunit beta-2 (Rattus norvegicus) (UniProt P62483); assay: KvBeta positive modulators, primary screen, biochemical, NADPH fluorescence (AID 623;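 active = NADPH fluorescence slope more negative than the mean of all samples by about 3 SD, 99.7% confidence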;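 also: fluorescence intensity change per second fitted from 20 to 320 s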); conditions: Recombinant KvBeta, NADPH fluorescence decrease slope, 10 min; at 10 µM; stronger effect = lower value
# [6] = biological target: Alpha-2C adrenergic receptor (Homo sapiens) (UniProt P18825); assay: modulators of alpha2C/GIRK thallium flux, primary screen, cell-based, HEK293 alpha2C/GIRK1/2 (AID 624;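 active = fluorescence slope after compound addition differing from the mean of all screened samples at 99.7% confidence, in either direction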;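 also: slope of fluorescence ratio to pre-addition baseline per second over 15 to 24 s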); conditions: thallium flux BTC fluorescence, at 10 µM, actives lie on both sides
# [7] = inhibitors of Sendai virus-induced IRF3 signaling, primary screen, TLR/RLR signaling modifier project, cell-based, Sendai virus stimulus, luciferase, 10K MLSCN set (AID 602276;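 active = inhibition at or above 50% at 10 µM; inactive = inhibition below 50%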;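 also: firefly luciferase from ISG56 promoter only with Renilla not read in this screen; 0% = Sendai virus plus DMSO and 100% = medium plus DMSO without virus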); conditions: HEK293 RL24 IRF3 luciferase reporter, at 10 µM, stronger effect = higher value
# [8] = inhibitors of poly I:C-induced TLR3 signaling, primary screen, cell-based, poly I:C stimulus, luciferase, 10K MLSCN set (AID 602277;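 active = inhibition of the reporter signal at or above 50%; inactive = inhibition below 50%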); conditions: HEK293-TLR3 RL24 IRF3 luciferase reporter, at 10 µM, stronger effect = higher value
# Sequence of Alpha-2C adrenergic receptor (Homo sapiens) (P18825 whole entry, looked up): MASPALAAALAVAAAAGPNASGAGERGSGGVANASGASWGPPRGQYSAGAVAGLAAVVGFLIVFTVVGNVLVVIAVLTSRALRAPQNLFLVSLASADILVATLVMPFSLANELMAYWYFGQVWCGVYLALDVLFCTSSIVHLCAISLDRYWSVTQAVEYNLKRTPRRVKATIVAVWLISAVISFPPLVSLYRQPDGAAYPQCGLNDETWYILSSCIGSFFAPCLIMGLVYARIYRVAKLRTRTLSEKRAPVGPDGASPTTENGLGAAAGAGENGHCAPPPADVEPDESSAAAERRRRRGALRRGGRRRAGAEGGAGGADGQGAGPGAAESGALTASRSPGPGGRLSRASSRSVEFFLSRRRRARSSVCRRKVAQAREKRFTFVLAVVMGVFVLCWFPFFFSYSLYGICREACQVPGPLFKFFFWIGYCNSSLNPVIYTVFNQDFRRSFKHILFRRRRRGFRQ
# Sequence of Voltage-gated potassium channel subunit beta-2 (Rattus norvegicus) (P62483 whole entry, looked up): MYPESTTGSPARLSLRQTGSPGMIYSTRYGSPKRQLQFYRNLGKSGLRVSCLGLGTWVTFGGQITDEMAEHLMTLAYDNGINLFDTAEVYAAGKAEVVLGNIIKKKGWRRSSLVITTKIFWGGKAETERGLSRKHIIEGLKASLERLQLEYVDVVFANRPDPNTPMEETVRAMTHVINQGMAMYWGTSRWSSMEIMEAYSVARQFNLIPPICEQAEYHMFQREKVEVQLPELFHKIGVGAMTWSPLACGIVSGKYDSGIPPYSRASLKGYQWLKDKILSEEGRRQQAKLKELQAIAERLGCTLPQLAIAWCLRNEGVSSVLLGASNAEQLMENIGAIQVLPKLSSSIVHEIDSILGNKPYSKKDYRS
Compound,cell count [1],inhibition [1],inhibition of aggregation [2],nuclei count [2] [%],inhibition [3],nuclei count [3] [%],fluorescence slope [4],NADPH fluorescence slope [5],slope [6],inhibition [7],inhibition [8]
CCn1c(SCc2nc3ccccc3c(=O)[nH]2)nnc1-c1cccnc1,628,-11.9% (inactive),-9.6% (inactive),107,-66.6% (inactive),114,-0.525 (inactive),7.8e-06 (inactive),0.00487 (inactive),21.2% (inactive),25% (inactive)
Cc1noc(C)c1S(=O)(=O)N1CCN(Cc2ccc3c(c2)OCO3)CC1,730,2.5% (inactive),0.3% (inactive),106,-16.7% (inactive),117,-0.542 (inactive),-2e-05 (inactive),0.00533 (inactive),4.24% (inactive),18.3% (inactive)
C(=C\c1ccccc1)/CSc1nnc(-c2ccccn2)n1Cc1ccco1,574,1.1% (inactive),-38.4% (inactive),24,-95.8% (inactive),109,-0.5 (inactive),-5.3e-05 (inactive),0.00478 (inactive),68.5% (active),58.9% (active)
CC(=O)c1ccc(OCC(O)CN2CCN(CCO)CC2)cc1 (centres undefined),605,-6.1% (inactive),-14.2% (inactive),104,-19.7% (inactive),113,-0.549 (inactive),-2.9e-05 (inactive),0.00738 (inactive),13.3% (inactive),40.3% (inactive)
O=C(NCN1CCCCC1)c1cnccn1,604,-9.2% (inactive),-3.4% (inactive),102,-101% (inactive),115,-0.425 (inactive),-8.7e-05 (inactive),0.00561 (inactive),13.6% (inactive),29% (inactive)
CCN(CC)S(=O)(=O)c1ccc(F)cc1,630,2.4% (inactive),-0.6% (inactive),100,-75.6% (inactive),114,-0.506 (inactive),-0.000197 (inactive),0.00613 (inactive),13.9% (inactive),19.3% (inactive)
CCCCNC(=O)Cn1c(=O)n(C)c2ccccc21,600,6.9% (inactive),-14.7% (inactive),111,35.9% (inactive),103,-0.549 (inactive),-6.8e-06 (inactive),0.00707 (inactive),9.9% (inactive),30% (inactive)
COc1ccc(-c2c(C(F)(F)F)oc3c(CN4CCN(C)CC4)c(O)ccc3c2=O)cc1,555,7.7% (inactive),-14% (inactive),91.6,0.6% (inactive),112,-0.421 (inactive),2.5e-05 (inactive),0.00536 (inactive),-6.41% (inactive),8.59% (inactive)
CC1CCN(C(=O)CSc2nc3ccccc3[nH]2)CC1,761,0.5% (inactive),1.8% (inactive),110,75.2% (active),88.9,-0.359 (inactive),-9.6e-06 (inactive),0.00679 (inactive),-38.7% (inactive),-116% (inactive)
COc1ccc(OCC(=O)N2CCN(C(=O)Cc3ccccc3)CC2)cc1,616,-22.3% (inactive),-1.4% (inactive),106,-14.3% (inactive),101,-0.517 (inactive),-4.7e-05 (inactive),0.00449 (inactive),-10.1% (inactive),-7.66% (inactive)
COC(=O)Cn1c(=O)c2c(nc(Br)n2CC(=O)OC)n(C)c1=O,640,6.7% (inactive),-0.4% (inactive),103,24.8% (inactive),101,-0.406 (inactive),-1.4e-05 (inactive),0.00483 (inactive),9.82% (inactive),7.4% (inactive)
COCCCNC(=O)Cn1cc2c(n1)CCC(C)C2 (centres undefined),767,-6.1% (inactive),-6% (inactive),104,-27.6% (inactive),121,-0.652 (inactive),2.7e-06 (inactive),0.00615 (inactive),4.22% (inactive),12.1% (inactive)
CCn1nnc(NC(=O)c2ccccc2Br)n1,229,10.3% (inactive),6.4% (inactive),66,12.4% (inactive),95.4,-0.385 (inactive),-5.5e-05 (inactive),0.00604 (inactive),-19.8% (inactive),-39.6% (inactive)
O=C(NCN1CCCCC1)c1cccnc1,327,7% (inactive),-1.5% (inactive),87.9,-20% (inactive),92.8,-0.488 (inactive),-4.4e-05 (inactive),0.00701 (inactive),5.02% (inactive),35.7% (inactive)
